An excerpt weighted towards active compounds, which were near 2.1% of everything screened.
KKLEB cytotox – cytotoxicity in KKLEB CF airway cells, primary screen, cytotoxicity control for CF NF-kB inhibitor project, cell-based, uHTS, fluorescence assay plates; 360,000 compounds, 0.36% hits; activity change (cytotoxicity), % at 5 µM; KKLEB CF airway cells viability, ATPlite luminescence, overnight; active compounds read low; cells stimulated with P. aeruginosa culture filtrate; AID 602141, 2011;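 active = corrected activity change at or below -50% at 5 µM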
CF NFkB block – inhibitors of PAF-induced NF-kB signaling, primary screen, cell-based, GFP fluorescence, uHTS | inhibition, % at 5 µM | AID 588850, 2011 | KKLEB NF-kB-GFP reporter, GFP fluorescence overnight | 360,000 compounds, 0.86% hits;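 active = at least 50% inhibition at 5 µM, scaled per plate between neutral and stimulator controls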;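 also: PAF is a Pseudomonas aeruginosa culture filtrate used as stimulus; plate controls were PAF-stimulated DMSO wells for no effect and unstimulated DMSO wells for full effect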
EWS-Fli block – EWS/Fli-driven NR0B1 reporter inhibitors, primary screen, A673 cells, NR0B1 luciferase, luminescence, MLPCN library. viability-normalised. 350,000 compounds, 0.67% hits. inhibition, % at 12.6 µM. AID 651661, 2012;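 active = mean inhibition of at least 50% after viability correction, with every replicate also passing that limit; inconclusive = mean reaches 50% but only one of two replicates passes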;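 also: firefly luciferase signal divided by Alamar Blue viability fluorescence both relative to DMSO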
HIF-2a block – HIF-2a reporter inhibitors, primary screen, luminescence, 786-0 RCC cells. 786-0 RCC cells HIF-2a reporter, luciferase luminescence, overnight. inhibition, % at 18.8 µM. 360,000 compounds, 0.72% hits;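 active = inhibition of the luminescence signal of 40% or more relative to plate controls, in a single-dose primary screen at 18.75 µM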
PAX8 inh HTS – inhibitors of PAX8-driven TPO luciferase reporter, primary screen, RMG-I cells, single concentration. SteadyGlo, 24 h. 360,000 compounds, 1.2% hits. AID 652154, 2013. inhibition, % at 12.6 µM;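 active = mean replicate inhibition at least 60% with every replicate also reaching 60%; inconclusive = only one of the two criteria is met; inactive = mean below 60% and not all replicates reaching 60%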;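 also: luciferase light reporting Pax8 driven TPO promoter activity; plate controls were median of neutral control wells for no effect and mitoxantrone controls for full effect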
Starred values were filed as active, the others as inactive; ? = inconclusive; . = no result given; ! = not active in a repeat.

SMILES	KKLEB cytotox	CF NFkB block	EWS-Fli block	HIF-2a block	PAX8 inh HTS
CCOC(=O)CNC(=O)CSc1nnc(NC(=O)c2ccc3c(c2)OCO3)s1	-7	-6	-31	-53	-71
COc1ccc(CCNc2ncnc3sccc23)cc1OC	-7	-27	2	-4	77*
O=C(Cc1cccs1)Nc1cccc(-c2nc3cc4ccccc4cc3[nH]2)c1	-71*	81*	-68	-382	16
CN(C)c1ccc(C=c2c3ccccc3n3c2cc(-c2ccccc2)[n+]3C)cc1	-22	-145	-10	90*	95*
COc1cc2ncnc(NCc3ccc(C)o3)c2cc1OC	-7	2	6	15	-7
CO[C@@H]1CN(C)C(=O)c2cc(NC(=O)c3ccc(-c4ccccc4)cc3)ccc2OC[C@@H](C)NC[C@@H]1C	.	.	75*	.	13
Cc1ccc2c(c1)COc1c3ccc(C(=O)O)cc3nn1-2	0	-6	5	83*	65*
Cc1cc(C)c2c(N)c(C(=O)Nc3ncc(C)s3)sc2n1	-69*	-4	.	87*	104*
N#Cc1cccc(-c2csc(C(O)(c3ccccc3)C(F)(F)F)n2)c1 (stereo unspecified)	2	-30	58*	13	9
C[C@@H]1CCCCO[C@@H](CN(C)Cc2ccc(Cl)c(Cl)c2)[C@H](C)CN([C@H](C)CO)C(=O)c2cc(NC(=O)Nc3ccc(C(F)(F)F)cc3)ccc2O1	.	.	-2	.	91*
CO[C@H]1CN(C)C(=O)c2ccc(NC(=O)C3CC3)cc2OC[C@H](C)N(C(=O)c2ccccn2)C[C@@H]1C	.	.	2	.	-32
CO[C@H]1CN(C)C(=O)c2ccc(NC(=O)NC(C)C)cc2OC[C@H](C)N(Cc2cncnc2)C[C@H]1C	.	.	-7	.	.
C[C@@H]1CN([C@H](C)CO)C(=O)CCCn2cc(nn2)CO[C@@H]1CN(C)Cc1ccc(-c2ccccc2)cc1	.	.	-5	.	-6
CCOC(=O)c1ccc(NC(=O)O[C@H]2[C@H](OC(=O)Nc3ccccc3)[C@@H](OC(=O)Nc3ccccc3)[C@@H](OC)O[C@@H]2CO)cc1	.	.	-13	.	82*
CC1(C(=O)NCC2CCOCC2)Cc2c(-c3cccc(C(F)(F)F)c3)ccnc2O1 (stereo unspecified)	-25	16	52*	12	22
CCCC#Cc1ccc2c(c1)O[C@@H](CN(C)CC1CCOCC1)[C@@H](C)CN([C@@H](C)CO)S2(=O)=O	.	.	8	.	0
C[C@H]1CCCCO[C@H](CN(C)C(=O)Nc2cccc3ccccc23)[C@@H](C)CN([C@@H](C)CO)C(=O)c2cc(NS(=O)(=O)c3ccc(F)cc3)ccc2O1	.	.	24	.	87*
Cc1ccc(C(=O)NC2CCCCCCC2)c(Cl)c1	-4	-10	56*	-30	6
O=C(C[C@H]1CC[C@H]2[C@@H](COC[C@@H](O)CN2Cc2ccc(Oc3ccccc3)cc2)O1)N1CCCCC1	.	.	20	.	100*
Cc1c(C(=O)OCC(C)C)[nH]c2c1C(=O)CC(c1cccs1)C2 (stereo unspecified)	-24	37	.	-6	53
O=C(C[C@H]1C[C@@H]2c3cc(NS(=O)(=O)c4ccccc4)ccc3O[C@@H]2[C@H](CO)O1)NCC1CC1	.	.	6	.	1
N#CCCCC#Cc1ccc2c(c1)COc1c3ccccc3nn1-2	-50	-27	67*	-19	32
CCOC1CCCC(n2cnc3c(=S)nc[nH]c32)O1 (stereo unspecified)	1	-3	-1	8	83*
CC(=O)OCCNc1cc(SC(C)C)c2nonc2c1[N+](=O)[O-]	1	-16	2	-2	-12
NC(=O)[C@H]1[C@@H]2C(=O)O[C@@H](c3ccccc3)[C@@H](c3ccccc3)N2[C@@H](c2ccccc2OCCO)[C@]12C(=O)Nc1ccccc12	.	.	38	.	?
SMILES	KKLEB cytotox	CF NFkB block	EWS-Fli block	HIF-2a block	PAX8 inh HTS
CCCC#Cc1ccc([C@H]2[C@H](CO)N3CCCCN(S(=O)(=O)Cc4ccccc4)C[C@@H]23)cc1	.	.	0	.	19
CCCCCCN1C[C@@H](n2cc(-c3ccc(F)cc3)nn2)[C@H](O)C[C@@H]1c1ccc(Cl)cc1	11	29	23	-84	89*
CCOC(=O)C1CCN(S(=O)(=O)c2c(Cl)ccc3nonc23)CC1	-44	90*	.	92*	29
Cc1cc2c(cc1C)CSC(c1ccc3ccccc3c1O)SC2	-15	11	.	15	18
C[C@@H]1CN([C@H](C)CO)C(=O)c2cc(NS(=O)(=O)c3ccc(F)cc3)ccc2O[C@@H](C)CCCCO[C@@H]1CN(C)Cc1ccccc1	.	.	29	.	106*
C[C@@H]1CCCCO[C@@H](CN(C)Cc2ccc(Cl)c(Cl)c2)[C@H](C)CN([C@@H](C)CO)C(=O)c2cc(NC(=O)Cc3ccccc3)ccc2O1	.	.	9	.	87*
C[C@@H]1CCCCO[C@@H](CN(C)Cc2ccccc2)[C@@H](C)CN([C@H](C)CO)C(=O)c2cc(NC(=O)Nc3ccc(C(F)(F)F)cc3)ccc2O1	.	.	-13	.	77*
CCN1CCN(Cc2ccc(NC(=O)c3ccc(C)c(/C=C/c4cnc(Nc5cc(N6CCNCC6)nc(C)n5)cn4)c3)cc2C(F)(F)F)CC1	-8	76*!	.	1	.
Cc1noc(C)c1S(=O)(=O)Nc1cccc2c1O[C@@H](CN(C)C(=O)Nc1ccc(F)cc1)[C@@H](C)CN([C@@H](C)CO)C2=O	.	.	-12	.	.
Cc1cccc(C)c1Nc1ncnc(N)c1[N+](=O)[O-]	4	4	-10	6	-11
Cc1ccc(N=c2oc3cc(O)ccc3cc2C(N)=O)cc1	-23	83*	.	-140	-171
Cc1ccc(S(=O)(=O)Nc2ccc3c(c2)C(=O)N([C@H](C)CO)C[C@@H](C)[C@@H](CN(C)C(=O)c2ccccc2)OCCCC[C@H](C)O3)cc1	.	.	-10	.	-24
CN1C[C@H]2[C@@H](c3ccccc31)[C@@H](CO)N2C(=O)Nc1ccc(F)cc1	.	.	-4	.	-19
